Shown are actives, neighbours in structure and some others; about 4.6% of the full set was active somewhere.
DAX1 inh-1 – DAX1 (NR0B1) inhibitors, primary screen, cell-based, HEK293, Gal4-DAX1, luciferase luminescence; HEK293 Gal4-DAX1 luciferase reporter; 0.99% of 340,000 active; inhibition, % at 6.75 µM;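 active = inhibition above the mean over all tested compounds plus 3 SD, cut at about 4.2% in these data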;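 also: 0% = DAX1-transfected cells with DMSO and 100% = empty-vector control cells with DMSO; inhibition shows as a rise in luminescence from relieved DAX1 repression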
Target sequence (P51843 207-470 limits assumed): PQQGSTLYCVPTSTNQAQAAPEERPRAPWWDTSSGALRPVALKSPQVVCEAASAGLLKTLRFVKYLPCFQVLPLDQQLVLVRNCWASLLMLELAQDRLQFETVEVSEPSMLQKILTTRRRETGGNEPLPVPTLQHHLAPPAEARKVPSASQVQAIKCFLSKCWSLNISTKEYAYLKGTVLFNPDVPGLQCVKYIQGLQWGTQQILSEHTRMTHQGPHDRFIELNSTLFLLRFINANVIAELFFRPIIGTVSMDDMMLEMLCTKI
Wee1 degr inh – Wee1 degradation inhibitors, primary screen, cell-based, HeLa, Wee1K328M-luciferase, luminescence | Wee1-like protein kinase (Homo sapiens), P30291 | HeLa Luc-Wee1K328M stability; 100% = proteasome inhibitor MG132 effect | reporter increase, % at 5 µM | 1.2% of 220,000 active | AID 1321, 2008;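 active = activation above the mean of all tested compounds plus 3 SD, set per screening run, cut at about 8.8% in these data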;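 also: cells exposed to compound for 20 h before luminescence read; 0% = DMSO alone and 100% = MG132 at 30 µM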
hgDAF-12 ag – H. glycines DAF-12 receptor agonists, primary screen, cell-based, luminescence, HEK293, GAL4 fusion, UAS-luciferase | AID 687014, 2013 | HEK293 GAL4-hgDAF12 UAS-luciferase reporter, agonist luminescence; normalized to butyrate control | 1.8% of 370,000 active | activation, % at 6.8 µM;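 active = activation above a cutoff set at the mean of all screened compounds plus 3 SD, cut at about 10% in these data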;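 also: 0% = DMSO wells and 100% = sodium butyrate wells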
DAX1 inh-2 – DAX1 (NR0B1) inhibitors on StAR promoter, primary screen, cell-based, luminescence, SF-1 (NR5A1), full-length DAX-1. 1.1% of 370,000 active. inhibition, % at 6.8 µM. AID 652010, 2013. HEK293T StAR-luciferase reporter, SF-1/DAX-1 repression relief;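 active = inhibition above the mean over all tested compounds plus 3 SD, cut at about 3.6% in these data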;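 also: 0% = DAX-1 cells with DMSO and 100% = cells lacking DAX-1 with DMSO; higher inhibition means more luminescence from relief of DAX-1 repression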
hcDAF-12 act – H. contortus DAF-12 nuclear receptor activators, primary screen, cell-based, luminescence, HEK293, lit1-tk-luc reporter; HEK293 hcDAF-12 lit1-tk-luc reporter; 0% DMSO, 100% Δ7-dafachronic acid; activation, % at 6.8 µM; 1.4% of 370,000 active;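 active = activation above the mean of all tested compounds plus 3 SD, cut at about 5.5% in these data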;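 also: 100% = response to 3 µM Δ7-dafachronic acid high control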
ssDAF-12 act – S. stercoralis DAF-12 nuclear receptor activators, primary screen, cell-based, luminescence, HEK293, GRIP1 co-expression, lit1-tk-luc; Nuclear hormone receptor DAF-12 (Strongyloides stercoralis); HEK293 ssDAF-12/GRIP1 lit1-tk-luc reporter; % of 3 µM dafachronic acid response; 1% of 370,000 active; activation, % at 6.8 µM;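 active = activation above the mean over all tested compounds plus 3 SD, cut at about 0.9% in these data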;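 also: 0% = DMSO-only wells and 100% = 3 µM delta7-dafachronic acid wells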
* marks the source's active call; other numbers are inactive results; / = no result shown.

SMILES | DAX1 inh-1 | Wee1 degr inh | hgDAF-12 ag | DAX1 inh-2 | hcDAF-12 act | ssDAF-12 act
O=C(CSc1cccs1)Nc1ccc(Cl)cc1 | 4.9* | 10* | 4 | 0 | 2 | -1
CCC(=O)O[C@]1(C(=O)CCl)[C@@H](C)C[C@H]2[C@@H]3CCC4=CC(=O)C=C[C@]4(C)[C@@]3(F)[C@@H](O)C[C@@]21C | 0 | 9.3* | -2 | 3 | 0 | 0
CNc1nc(N)c([N+](=O)[O-])c(NCC2CCCO2)n1 (configuration not stated) | 5.2* | -1 | 0 | 0 | -2 | -1
COc1ccccc1CNC(=O)NC1CCN(CC(=O)Nc2ccc3c(c2)OCCO3)CC1 | / | / | 0 | -1 | -3 | -1
CCCN1CCS(=O)(=O)N(Cc2cn(Cc3ccc(OC)cc3)nn2)C(C(=O)OC)C1 (configuration not stated) | / | / | 1 | 1 | 0 | -1
COC(=O)C1CN(Cc2cn(Cc3ccc(F)cc3)nn2)CCS(=O)(=O)N1Cc1ccc(C)cc1 (configuration not stated) | / | / | -1 | -1 | -4 | -2
Cc1ccc(Nc2ccc(N3CCN(c4ccc([N+](=O)[O-])cc4)CC3)nn2)cc1 | 4.5* | -1 | -3 | 0 | -1 | -1
CC1CC(C)CN(c2nc(NCc3ccco3)nc(N)c2[N+](=O)[O-])C1 (configuration not stated) | -1 | 11* | -4 | 0 | -1 | -1
Cc1nn(-c2ccccc2)c2sc(C(=O)O)cc12 | 0 | -1 | 4 | 0 | -1 | -1
CCN1CCN(c2ccc(S(=O)(=O)N3CCOCC3)cc2NC(=O)c2ccc(C(F)(F)F)cc2)CC1 | 5.9* | / | 2 | 0 | -1 | -1
COc1cccc(CN(C)C(=O)Cn2cc(C)c(=O)[nH]c2=O)c1 | 1 | / | -1 | 0 | -1 | -1
COc1cc(/C=C/C(=O)NC(=O)c2ccccc2O)ccc1O | 2 | / | 0 | 3 | 3 | 0
O=C(O)c1ccc2c(c1)OCCCO2 | 2 | 3 | 2 | 0 | 0 | -1
CCc1ccc(C2CC3C(CN2S(=O)(=O)c2ccc(C)cc2)C(=O)CC(c2ccc(CC)cc2)N3S(=O)(=O)c2ccc(C)cc2)cc1 (configuration not stated) | / | / | -1 | 0 | -1 | 0
O=C1c2ccccc2C(=O)N1CSc1nnc(Nc2ccccc2F)s1 | -2 | -2 | -1 | 1 | 0 | -1
O=C(Nc1cccn2ncnc12)c1ccc(Cl)cc1Cl | 3 | 5 | -2 | 1 | 0 | -2
O=C(C1COc2ccccc2O1)N1CCCCC1 (configuration not stated) | -1 | / | -1 | -1 | 0 | -1
COc1cccc(C(=O)Nc2nnc(-c3cccs3)s2)c1 | 2 | 0 | 11* | 2 | 3 | 0
CC(=O)N1CCN(c2ccc(NC(=O)c3ccccc3)cc2)CC1 | 5.8* | / | 8 | 0 | 2 | -1
CCc1nnc(NC(=O)CSc2nc(-c3ccc(F)cc3)cc(-c3ccccc3)c2C#N)s1 | 0 | -1 | 0 | 0 | 0 | -1
Cc1ccc(-c2nn(-c3ccccc3)cc2C(=O)NCCCN2CCOCC2)cc1 | 0 | / | 4 | 0 | -1 | -1
COc1ccc(C2=NNC(=O)C2(C)Br)cc1 (configuration not stated) | 0 | / | -5 | -2 | -1 | -1
O=C(NCCCn1ccnc1)c1sc2cc([N+](=O)[O-])ccc2c1Cl | 0 | / | 5 | -2 | 0 | -1
Cc1[nH]c2ccccc2c1-c1csc(NC(=O)CSCCO)n1 | 5.5* | 0 | 0 | 1 | -1 | -1
CC(C)C1=NN(C(=O)c2ccccc2)C(O)(C(C)(C)C)C1 (configuration not stated) | 2 | 0 | 12* | 1 | 0 | 0
SMILES | DAX1 inh-1 | Wee1 degr inh | hgDAF-12 ag | DAX1 inh-2 | hcDAF-12 act | ssDAF-12 act
Cc1ccc(OCc2nc(-c3ccccc3)no2)cc1 | 4.8* | 2 | 9 | 1 | 2 | 0
C=CS(=O)(=O)N(Cc1ccc(Cl)c(Cl)c1)C[C@@H](O)CO | -5 | / | / | / | / | /
CSc1nc(C)c(C(=O)C[n+]2ccccc2)cc1C#N | -1 | 9.8* | 1 | 0 | -1 | -1
CCOc1ccc(/C=C2\C(=O)c3ccccc3OC2c2ccccc2)cc1 (configuration not stated) | 1 | 4 | 0 | 0 | -2 | -1
O=C1NC(c2ccc3c(c2)OCO3)Oc2ccccc21 (configuration not stated) | 0 | -1 | 1 | 0 | 1 | -2
Cc1ccc(CNC(=O)c2cc3c(-c4ccc(Cl)cc4)nn(C)c3s2)o1 | 1 | 9.6* | 0 | 0 | 5 | 1.6*
CN1CCN(c2nc3nonc3nc2N2CCN(C)CC2)CC1 | 0 | -3 | -1 | 1 | 0 | -1
COCCCNC(=S)Nc1cccc2ncccc12 | 0 | 9.2* | -2 | -1 | -1 | -1
CC1(C)Cc2c(sc3nc(C4CC4)n(N)c(=O)c23)CO1 | 7.6* | -3 | -1 | 0 | -2 | -2
Cc1ccsc1/C=C(\C#N)C(=O)Nc1c(C)n(C)n(-c2ccccc2)c1=O | 4.8* | 7 | 0 | 1 | 0 | -2
O=C(NCCN1C(=O)S/C(=C\c2cccnc2)C1=O)C1CC(=O)N(Cc2ccco2)C1 (configuration not stated) | 0 | -2 | 2 | 0 | 4 | 1.2*
O=C(CCCC(=O)c1ccc(O)cc1)c1ccc(O)cc1 | 2 | / | 11* | 2 | 4 | 1
COC(=O)C(Cc1c[nH]c2ccccc12)NC(=O)c1ccccc1Br (configuration not stated) | 1 | / | 3 | 0 | 3 | 1.1*
COc1ccc(-c2nc(C#N)c(NCCc3ccccc3)o2)cc1 | 1 | 1 | 3 | 0 | 0 | -1
CCCNC(=O)c1cc(C2CCCN(S(=O)(=O)c3cccs3)C2)on1 (configuration not stated) | / | / | -2 | -1 | -2 | 1.1*
Fc1ccc2cc(C3=CCCCC3)ncc2c1 | / | / | -1 | 0 | -2 | -1
COc1ccc(C)cc1NC(=O)C1CC1c1ccccc1 (configuration not stated) | 4 | / | 5 | 0 | -1 | -2
CCOc1ccc(S(=O)(=O)N2CCOCC2)cc1NC(=O)CSCc1c(C)noc1C | 0 | / | -1 | 0 | 1 | -1
Cc1cc(N2CCOCC2)n2ncc(-c3ccc(Cl)cc3)c2n1 | 6.7* | 5 | -3 | -1 | -1 | -2
CCNC(=O)N1C(=O)C2(OCCO2)c2ccccc21 | 0 | -2 | -1 | 0 | -1 | -1
Oc1ccc(-c2csc(Nc3cccc4ccccc34)n2)cc1O | 2 | / | 4 | 0 | 1 | 2.1*

Bioassay records deposited in PubChem by The Scripps Research Institute Molecular Screening Center.
